Assays:
Test in all cases: log2 ratio of Biotin-Ahx-Ub-VS probe labelling (fragment/DMSO); higher = less target engagement (more negative = stronger competition), active = hit call of the paper (q ≤ 0.05, log2 ratio ≤ -1)
Details in all cases: compound concentration: 200 uM; treatment time: 3 h
[1] = biological target: USP34 (UniProt Q70CQ2)
Procedure, shortened: (§1)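 Each value is an average log2 ratio of fragment to vehicle, tested by unpaired t-test. The underlying Spectronaut label-free quantities were global-median-normalised, and only proteins with ≥2 unique peptides were included. Triplicate HEK293T lysate samples (495 µg) were exposed to fragment at 200 µM or vehicle for 3 h, then to Biotin-Ahx-Ub-VS at 0.5 µM final for 1 h, before NeutrAvidin enrichment of labelled DUBs, LysC and trypsin digestion, and diaPASEF LC-MS/MS.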

[2] = biological target: T1, USP36 (UniProt Q9P275)
T1 sequence (whole entry): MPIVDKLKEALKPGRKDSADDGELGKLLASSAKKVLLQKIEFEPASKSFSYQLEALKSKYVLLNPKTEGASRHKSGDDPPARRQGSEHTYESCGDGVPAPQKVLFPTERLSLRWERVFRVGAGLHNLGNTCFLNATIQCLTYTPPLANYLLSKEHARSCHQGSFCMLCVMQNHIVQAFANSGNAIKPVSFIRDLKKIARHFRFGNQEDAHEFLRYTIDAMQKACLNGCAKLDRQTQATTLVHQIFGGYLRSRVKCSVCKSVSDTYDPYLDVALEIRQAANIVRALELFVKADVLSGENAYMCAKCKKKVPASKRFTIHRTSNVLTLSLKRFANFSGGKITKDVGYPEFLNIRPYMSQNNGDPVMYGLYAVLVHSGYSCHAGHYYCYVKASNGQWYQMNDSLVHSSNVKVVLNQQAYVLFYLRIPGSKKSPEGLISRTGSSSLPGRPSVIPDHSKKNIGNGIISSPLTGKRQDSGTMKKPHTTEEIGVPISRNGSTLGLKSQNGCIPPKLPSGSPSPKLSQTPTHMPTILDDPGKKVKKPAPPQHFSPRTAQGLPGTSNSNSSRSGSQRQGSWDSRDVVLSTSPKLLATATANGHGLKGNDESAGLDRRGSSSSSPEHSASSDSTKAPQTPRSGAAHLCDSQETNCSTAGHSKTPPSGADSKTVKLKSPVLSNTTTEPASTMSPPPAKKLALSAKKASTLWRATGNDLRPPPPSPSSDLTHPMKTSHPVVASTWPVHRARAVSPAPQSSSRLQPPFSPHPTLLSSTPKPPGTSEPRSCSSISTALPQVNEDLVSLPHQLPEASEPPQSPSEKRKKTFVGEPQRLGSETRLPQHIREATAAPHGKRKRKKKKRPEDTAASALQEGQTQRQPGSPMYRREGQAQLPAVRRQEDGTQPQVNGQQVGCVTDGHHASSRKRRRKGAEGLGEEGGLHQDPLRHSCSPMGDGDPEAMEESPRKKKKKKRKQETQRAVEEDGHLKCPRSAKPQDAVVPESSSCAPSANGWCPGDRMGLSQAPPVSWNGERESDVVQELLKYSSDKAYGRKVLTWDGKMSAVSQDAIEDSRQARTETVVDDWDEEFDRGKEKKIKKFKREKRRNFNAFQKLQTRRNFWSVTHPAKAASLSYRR
Procedure, shortened: as §1

[3] = biological target: T2, USP38 (UniProt Q8NB14)
T2 sequence (whole entry): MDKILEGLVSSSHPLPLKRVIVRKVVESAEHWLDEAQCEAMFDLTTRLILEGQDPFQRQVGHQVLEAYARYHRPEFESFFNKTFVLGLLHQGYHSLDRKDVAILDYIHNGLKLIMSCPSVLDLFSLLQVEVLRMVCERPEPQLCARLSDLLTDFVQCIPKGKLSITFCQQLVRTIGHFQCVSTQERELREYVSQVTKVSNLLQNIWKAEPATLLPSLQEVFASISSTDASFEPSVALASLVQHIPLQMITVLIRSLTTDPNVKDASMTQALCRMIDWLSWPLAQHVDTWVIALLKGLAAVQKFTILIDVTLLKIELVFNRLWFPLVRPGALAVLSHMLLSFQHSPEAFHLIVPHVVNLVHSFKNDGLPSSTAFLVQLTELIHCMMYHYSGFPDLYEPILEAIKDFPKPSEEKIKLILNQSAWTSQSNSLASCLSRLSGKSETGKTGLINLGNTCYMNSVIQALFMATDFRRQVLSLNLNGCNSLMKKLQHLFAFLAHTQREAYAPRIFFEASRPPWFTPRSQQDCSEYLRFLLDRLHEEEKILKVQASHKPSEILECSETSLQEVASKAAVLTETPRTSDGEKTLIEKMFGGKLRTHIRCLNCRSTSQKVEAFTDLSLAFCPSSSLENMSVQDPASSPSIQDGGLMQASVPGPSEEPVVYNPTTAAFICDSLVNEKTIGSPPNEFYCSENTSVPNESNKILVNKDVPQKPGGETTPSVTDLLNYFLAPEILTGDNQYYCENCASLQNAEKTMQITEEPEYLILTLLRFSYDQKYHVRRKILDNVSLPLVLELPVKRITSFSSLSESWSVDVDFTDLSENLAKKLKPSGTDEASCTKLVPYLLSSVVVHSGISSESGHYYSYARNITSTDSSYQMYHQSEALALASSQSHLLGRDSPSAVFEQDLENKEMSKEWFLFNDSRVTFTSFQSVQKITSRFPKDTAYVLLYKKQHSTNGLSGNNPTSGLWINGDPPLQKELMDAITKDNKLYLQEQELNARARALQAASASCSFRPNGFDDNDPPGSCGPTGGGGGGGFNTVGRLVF
Procedure, shortened: as §1

[4] = biological target: T3, USP39 (UniProt Q53GS9)
T3 sequence (whole entry): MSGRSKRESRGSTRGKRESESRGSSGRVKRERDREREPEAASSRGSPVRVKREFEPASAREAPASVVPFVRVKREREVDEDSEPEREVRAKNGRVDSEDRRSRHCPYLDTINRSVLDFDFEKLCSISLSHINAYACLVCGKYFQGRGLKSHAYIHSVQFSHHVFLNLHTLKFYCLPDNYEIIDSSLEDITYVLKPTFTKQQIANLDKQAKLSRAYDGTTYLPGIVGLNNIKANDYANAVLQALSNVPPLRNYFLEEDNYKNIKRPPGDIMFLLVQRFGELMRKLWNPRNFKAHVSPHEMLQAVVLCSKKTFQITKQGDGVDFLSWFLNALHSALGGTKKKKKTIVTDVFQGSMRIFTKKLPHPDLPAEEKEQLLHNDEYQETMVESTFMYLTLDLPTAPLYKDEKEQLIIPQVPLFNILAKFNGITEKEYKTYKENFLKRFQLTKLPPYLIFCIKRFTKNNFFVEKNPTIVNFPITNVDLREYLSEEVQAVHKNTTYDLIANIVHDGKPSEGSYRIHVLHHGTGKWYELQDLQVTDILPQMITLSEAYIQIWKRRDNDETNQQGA
Procedure, shortened: as §1

[5] = biological target: T4, USP4 (UniProt Q13107)
T4 sequence (whole entry): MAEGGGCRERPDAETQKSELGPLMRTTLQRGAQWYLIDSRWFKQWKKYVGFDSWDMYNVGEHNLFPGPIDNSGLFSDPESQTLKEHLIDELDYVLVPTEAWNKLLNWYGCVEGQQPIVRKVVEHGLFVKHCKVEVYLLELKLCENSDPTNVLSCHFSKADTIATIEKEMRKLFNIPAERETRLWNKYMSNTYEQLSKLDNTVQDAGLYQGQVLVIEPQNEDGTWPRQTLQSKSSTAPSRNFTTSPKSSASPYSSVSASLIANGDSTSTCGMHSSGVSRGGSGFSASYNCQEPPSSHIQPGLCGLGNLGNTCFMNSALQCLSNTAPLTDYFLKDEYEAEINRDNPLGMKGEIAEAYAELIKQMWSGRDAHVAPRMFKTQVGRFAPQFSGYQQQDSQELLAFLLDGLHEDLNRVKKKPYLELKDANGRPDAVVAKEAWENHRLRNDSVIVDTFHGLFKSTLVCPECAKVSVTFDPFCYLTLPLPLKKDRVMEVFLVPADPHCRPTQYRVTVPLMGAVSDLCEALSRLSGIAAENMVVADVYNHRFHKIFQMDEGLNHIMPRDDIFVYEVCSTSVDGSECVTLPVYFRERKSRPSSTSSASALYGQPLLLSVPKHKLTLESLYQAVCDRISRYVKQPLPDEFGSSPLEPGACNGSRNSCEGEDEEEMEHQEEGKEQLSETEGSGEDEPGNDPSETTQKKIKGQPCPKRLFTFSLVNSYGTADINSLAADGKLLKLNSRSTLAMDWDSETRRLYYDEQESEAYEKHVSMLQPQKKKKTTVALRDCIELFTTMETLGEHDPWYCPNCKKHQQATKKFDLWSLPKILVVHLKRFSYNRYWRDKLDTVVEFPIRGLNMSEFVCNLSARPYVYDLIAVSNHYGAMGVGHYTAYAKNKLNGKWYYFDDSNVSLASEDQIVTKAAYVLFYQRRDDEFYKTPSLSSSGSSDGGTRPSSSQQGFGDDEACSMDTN
Procedure, shortened: as §1

Measured: log2 ratio of Biotin-Ahx-Ub-VS probe labelling

Sequence of USP34 (Q70CQ2 whole entry, the tested form may be a part): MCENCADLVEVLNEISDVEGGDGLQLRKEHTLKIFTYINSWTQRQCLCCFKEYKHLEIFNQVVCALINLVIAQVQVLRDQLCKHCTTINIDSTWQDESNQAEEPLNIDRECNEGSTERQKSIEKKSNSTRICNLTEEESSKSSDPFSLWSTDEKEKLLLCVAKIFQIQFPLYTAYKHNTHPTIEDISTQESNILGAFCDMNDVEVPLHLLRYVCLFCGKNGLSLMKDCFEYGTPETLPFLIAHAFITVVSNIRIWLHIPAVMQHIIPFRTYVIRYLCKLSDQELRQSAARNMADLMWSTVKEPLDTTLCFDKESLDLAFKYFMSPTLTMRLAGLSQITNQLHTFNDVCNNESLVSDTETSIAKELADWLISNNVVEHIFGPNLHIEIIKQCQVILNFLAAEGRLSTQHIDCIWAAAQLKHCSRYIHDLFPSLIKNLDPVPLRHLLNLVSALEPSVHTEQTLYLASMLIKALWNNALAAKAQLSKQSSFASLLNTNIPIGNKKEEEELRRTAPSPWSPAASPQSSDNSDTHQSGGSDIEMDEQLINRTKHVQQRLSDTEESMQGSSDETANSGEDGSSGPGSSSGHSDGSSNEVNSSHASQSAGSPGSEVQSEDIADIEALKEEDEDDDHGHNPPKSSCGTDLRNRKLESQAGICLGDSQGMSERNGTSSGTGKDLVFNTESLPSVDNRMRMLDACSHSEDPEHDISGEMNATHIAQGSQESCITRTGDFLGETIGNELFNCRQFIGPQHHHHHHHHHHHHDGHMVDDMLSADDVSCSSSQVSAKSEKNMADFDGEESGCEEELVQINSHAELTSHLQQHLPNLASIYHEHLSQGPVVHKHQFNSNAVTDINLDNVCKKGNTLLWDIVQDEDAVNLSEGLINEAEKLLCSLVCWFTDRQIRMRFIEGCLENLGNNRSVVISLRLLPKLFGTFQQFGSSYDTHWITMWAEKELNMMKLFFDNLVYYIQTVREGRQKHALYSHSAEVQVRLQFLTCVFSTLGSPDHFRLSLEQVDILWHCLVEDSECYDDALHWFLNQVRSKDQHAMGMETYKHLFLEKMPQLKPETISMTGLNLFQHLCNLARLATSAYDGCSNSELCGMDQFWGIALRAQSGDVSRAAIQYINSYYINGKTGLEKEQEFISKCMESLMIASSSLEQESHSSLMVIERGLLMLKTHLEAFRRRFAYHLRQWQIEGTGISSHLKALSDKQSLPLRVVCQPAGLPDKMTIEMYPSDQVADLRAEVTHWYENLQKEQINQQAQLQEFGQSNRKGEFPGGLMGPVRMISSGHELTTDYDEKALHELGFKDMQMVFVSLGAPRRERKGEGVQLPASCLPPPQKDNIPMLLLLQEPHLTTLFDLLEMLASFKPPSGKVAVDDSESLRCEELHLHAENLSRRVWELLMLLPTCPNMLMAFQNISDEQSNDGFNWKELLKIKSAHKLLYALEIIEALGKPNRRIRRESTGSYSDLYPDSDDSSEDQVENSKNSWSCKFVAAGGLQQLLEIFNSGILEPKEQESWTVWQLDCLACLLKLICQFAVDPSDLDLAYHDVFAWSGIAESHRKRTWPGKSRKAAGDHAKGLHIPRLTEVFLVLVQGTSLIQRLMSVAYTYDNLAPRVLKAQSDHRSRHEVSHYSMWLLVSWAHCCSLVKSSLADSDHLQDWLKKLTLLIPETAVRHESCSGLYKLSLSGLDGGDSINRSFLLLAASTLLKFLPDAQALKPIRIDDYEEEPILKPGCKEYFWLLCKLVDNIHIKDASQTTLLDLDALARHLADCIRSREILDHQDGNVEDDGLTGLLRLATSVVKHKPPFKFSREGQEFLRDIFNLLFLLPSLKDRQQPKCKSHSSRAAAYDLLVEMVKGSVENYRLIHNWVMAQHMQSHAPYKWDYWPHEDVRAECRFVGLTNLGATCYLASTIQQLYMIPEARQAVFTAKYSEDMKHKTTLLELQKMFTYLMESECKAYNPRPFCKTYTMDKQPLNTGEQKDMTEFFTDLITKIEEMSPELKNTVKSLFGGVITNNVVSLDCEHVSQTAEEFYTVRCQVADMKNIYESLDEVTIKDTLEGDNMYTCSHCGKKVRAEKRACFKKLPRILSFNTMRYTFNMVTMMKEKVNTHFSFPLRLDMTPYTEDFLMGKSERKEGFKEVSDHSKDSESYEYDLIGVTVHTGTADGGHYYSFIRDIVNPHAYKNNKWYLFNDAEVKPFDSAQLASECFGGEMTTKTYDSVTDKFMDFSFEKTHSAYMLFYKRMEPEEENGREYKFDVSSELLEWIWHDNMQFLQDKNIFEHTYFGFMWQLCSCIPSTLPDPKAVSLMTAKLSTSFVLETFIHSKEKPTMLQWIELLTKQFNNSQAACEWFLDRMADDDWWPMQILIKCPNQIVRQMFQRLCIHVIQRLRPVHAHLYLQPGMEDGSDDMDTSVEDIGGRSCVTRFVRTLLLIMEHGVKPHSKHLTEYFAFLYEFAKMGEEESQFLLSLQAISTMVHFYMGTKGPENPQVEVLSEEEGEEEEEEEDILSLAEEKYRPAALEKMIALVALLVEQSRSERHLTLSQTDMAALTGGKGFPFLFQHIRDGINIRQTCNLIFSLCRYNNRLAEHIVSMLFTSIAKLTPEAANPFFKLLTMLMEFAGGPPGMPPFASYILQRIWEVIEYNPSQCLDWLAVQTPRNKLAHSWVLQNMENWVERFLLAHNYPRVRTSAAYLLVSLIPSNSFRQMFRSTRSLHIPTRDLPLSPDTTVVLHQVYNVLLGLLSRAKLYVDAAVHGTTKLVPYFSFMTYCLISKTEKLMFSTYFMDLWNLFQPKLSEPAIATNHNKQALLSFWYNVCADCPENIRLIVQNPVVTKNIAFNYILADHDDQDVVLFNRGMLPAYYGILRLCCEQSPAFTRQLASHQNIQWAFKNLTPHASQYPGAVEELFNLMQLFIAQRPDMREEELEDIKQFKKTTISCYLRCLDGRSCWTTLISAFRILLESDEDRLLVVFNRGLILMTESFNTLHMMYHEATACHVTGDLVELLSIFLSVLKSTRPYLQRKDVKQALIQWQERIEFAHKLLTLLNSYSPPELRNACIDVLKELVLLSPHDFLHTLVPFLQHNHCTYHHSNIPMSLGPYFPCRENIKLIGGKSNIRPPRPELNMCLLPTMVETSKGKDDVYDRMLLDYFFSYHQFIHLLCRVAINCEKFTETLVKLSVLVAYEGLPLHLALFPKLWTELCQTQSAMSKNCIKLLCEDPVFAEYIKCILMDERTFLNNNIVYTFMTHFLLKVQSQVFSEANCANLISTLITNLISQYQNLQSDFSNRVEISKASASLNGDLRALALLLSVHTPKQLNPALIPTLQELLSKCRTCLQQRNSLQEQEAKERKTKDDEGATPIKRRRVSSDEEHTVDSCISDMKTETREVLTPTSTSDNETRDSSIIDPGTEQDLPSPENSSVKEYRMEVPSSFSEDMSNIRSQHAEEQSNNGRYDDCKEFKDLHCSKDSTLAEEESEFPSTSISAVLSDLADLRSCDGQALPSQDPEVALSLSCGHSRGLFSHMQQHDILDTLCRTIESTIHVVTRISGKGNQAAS

O=C(CCl)N1CCOC(c2cccc(F)c2)C1 (stereo not given)
inactive: [1] -0.575 | [2] -0.337 | [3] -0.131 | [4] -0.0268 | [5] -0.344

Reference: the supplement of paper PMC11732987, “Enantioselective OTUD7B fragment discovery through chemoproteomics screening and high-throughput optimisation” (Communications Chemistry, 2025)
